Compound activity as filed in PubChem.
The list is not random: actives were taken first. Their share in the collection is about 9%.
HPGD inh: qHTS Assay for Inhibitors of HPGD (15-Hydroxyprostaglandin Dehydrogenase) | 15-hydroxyprostaglandin dehydrogenase [NAD(+)] (Homo sapiens), P15428 | purified HPGD, NADH fluorescence kinetic, PGE2 substrate | Potency, µM, for the others: at the highest dose activity change, negative = inhibition, most hits filed as inhibitors | hit rate 4.3% among 150,000
Target sequence (P15428 whole entry, looked up): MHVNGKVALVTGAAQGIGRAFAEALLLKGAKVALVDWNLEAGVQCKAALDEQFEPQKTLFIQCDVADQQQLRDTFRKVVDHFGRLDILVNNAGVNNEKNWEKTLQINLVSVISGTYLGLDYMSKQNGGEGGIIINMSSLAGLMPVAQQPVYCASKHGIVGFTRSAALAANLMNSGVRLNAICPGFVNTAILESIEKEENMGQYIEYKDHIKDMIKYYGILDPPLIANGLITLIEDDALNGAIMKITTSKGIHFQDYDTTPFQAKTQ
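20 nM HPGD preincubated 15 min at room temperature with compound in 50 mM Tris-HCl pH 8, 0.01% Tween 20. Started with 1 mM NAD+ and 30 uM prostaglandin E2; NADH fluorescence (360/450 nm) read 5 times over 30-s intervals, last minus first.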
Lamin A splicing: qHTS Assay for Modulators of Lamin A Splicing | HeLa LMNA splicing GFP/RFP minigene ratio, 48 h | Potency, µM (highest dose often 46.1 µM), inactives show top-dose ratio change, negative = inhibition, usual class: inhibitors | hit rate 0.01% among 200,000; active = well fitted inhibition curve with a large enough effect in the signal ratio, with a control signal flat, not every such curve was filed as active; inconclusive = small, poorly fitted or top-dose-only effect, or effect the other way, or a change in a side signal; the % refers to the signal ratio
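S3 HeLa cells stably expressing lamin A-EGFP splicing minigene plus DsRed2, 600 cells/well, 48 h compound exposure at 37C. Laser-scanning cytometry; analysed as GFP (500-530 nm)/RFP (575-640 nm) total intensity ratio; 0.5% DMSO vehicle.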
IMPase Li cell: qHTS Assay for Identifying the Cell-Membrane Permeable IMPase Inhibitors: Potentiation with Lithium; CHO-M1 cells, IP1 TR-FRET (IP-One), carbachol + lithium; Potency, µM (highest dose often 59.4 µM), without a hit: at the highest dose activity, negative = IMPase inhibition, hits mostly inhibitors; hit rate 0.35% among 210,000; active = well fitted curve in the direction sought with a large enough effect; inconclusive = small, poorly fitted or top-dose-only effect, or another doubt; inactive = no such curve, though single readings can be large; an effect the other way counts as inactive or inconclusive;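 also: IP1 builds up when IMPase is blocked and the TR-FRET signal falls; plate controls were basal vehicle for no effect and high inhibitor control for full effect; nearly all actives have a fitted effect of over 50% in size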
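IP1 accumulation measured by competitive TR-FRET in lysed CHO-M1 cells after 30 min compound exposure at 37C, with a small lithium addition to potentiate weak responses. Hill-equation AC50 from ratio and donor-channel data.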
KinaseGlo FLuc: Counterscreen for Luciferase (Kinase-Glo TM) Inhibition | Kinase-Glo luciferase, ATP luminescence, 8 min | Potency, µM (top dose mostly 38.3 µM), for the others: top-dose activity change, negative = inhibition, usual class: inhibitors | hit rate 0.28% among 200,000 | AID 1379, 2008; active = well fitted curve in the direction sought with a large enough effect; inconclusive = small, poorly fitted or top-dose-only effect, or another doubt; inactive = no such curve, though single readings can be large; an effect the other way counts as inactive or inconclusive; also: nearly all actives have a fitted effect of over 60% in size
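Compounds were added to a substrate mix at pH 7.2 (50 mM imidazole, 10 uM ATP, within the enzyme's linear range), followed by Kinase-Glo detection reagent; luminescence was measured after 8 minutes at ambient temperature.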
ALDH1A1 inh: qHTS Assay for Inhibitors of Aldehyde Dehydrogenase 1 (ALDH1A1); Aldehyde dehydrogenase 1A1 (Homo sapiens), P00352; Purified ALDH1A1, NADH fluorescence, propionaldehyde substrate; Potency, µM (series often up to 75.3 µM), without a hit: top-dose activity, negative = inhibition, hits mostly inhibitors; hit rate 7.3% among 220,000; AID 1030, 2008;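 also: plate controls were no enzyme wells and a reference inhibitor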
* = called active by the depositor; ? = inconclusive; · = no result given; [ ] = remark or other dose. Unless noted, calls follow the shape of the dose curve; as a rule, active = well fitted inhibition curve with a large enough effect (not every such curve was filed as active); inconclusive = small, poorly fitted or top-dose-only effect, or another doubt; inactive = no such curve, though single readings can be large or run the other way. Unless noted, % is scaled to controls: 0 for no effect and ±100 for the full control effect; potency is read from the fitted curve at half-maximal effect.

SMILES	HPGD inh	Lamin A splicing	IMPase Li cell	KinaseGlo FLuc	ALDH1A1 inh
Cc1ccc(-c2nc3ccccc3[nH]2)cc1NC(=S)NC(=O)c1ccccc1Br	-14.8%	8.9%[0.0737 µM]	5.8%[38.3 µM]	-2.0%	28.2µM*
COc1cccc(CC2(CO)CCCN(CC3=Cc4cc(Cl)ccc4OC3)C2)c1 (stereo not drawn)	·	-5.8%[46 µM]	19.4%	1.0%	?
S=C(Nc1ccc(Nc2ccccc2)cc1)NC1CCCCCC1	·	?	-1.3%	1.8%	-7.6%
CC(=O)c1cccc(N=c2scc(-c3ccc(S(=O)(=O)N4CCOCC4)cc3)n2CCO)c1	-7.4%	?	3.4%	-3.0%	25.1µM*
COC(=O)C1=C(C(=O)OC)[C@@H]2Nc3ccccc3[C@@]23C[C@@H](C(=O)OC)N(S(=O)(=O)c2ccc(C(F)(F)F)cc2)C3=N1	-5.0%	2.4%[9.22 µM]	11.4%	-7.3%[7.66 µM]	17.0%[13.5 µM]
O=C(NCc1ccccc1)c1ccc2c(=O)[nH]c3c(C(=O)NCC4CCCO4)sc(=S)n3c2c1 (stereo not drawn)	·	?	2.0%	-1.9%	20µM*
CCC(CC)NC(=O)CO/N=C/c1ccccc1OC(F)F	20µM*	?	-4.5%	2.9%	1.5%
COC(=O)N1CCC2(CCN(C(=O)Nc3cccc(F)c3)CC2)CC1	1.8%	·	6.0%	-2.7%	12.4%
CC(=O)c1ccccc1NCC(=O)Nc1ccc(C)cc1	·	·	4.6%	-3.5%	12.6µM*
COC(=O)c1c(NC(=O)COC(=O)CNC(=O)c2ccco2)sc(C)c1C	-9.9%	?	-1.3%	-0.1%	?
O=C(NC(=S)Nc1cc(-c2nc3ccccc3[nH]2)ccc1Cl)c1ccc2c(c1)OCO2	20µM*	-11.8%	4.7%	-8.8%	8.91µM*
COc1ccc(/C=C(/C#N)C(=O)Nc2ccccc2C)cc1C(=O)O	-16.4%	-7.6%	-6.8%	0.1%	5.5%
Cc1ccnc(NC(=O)c2cc3ccccc3oc2=O)c1	·	-4.6%[46 µM]	-3.3%	11.2µM*	-4.1%
CC(C)OC(=O)c1cccc(-c2ccc(C=O)o2)c1	-24.1%	1.7%	-16.1%	-0.5%	6.31µM*
CC(C)(C)N1CC(C(=O)O)CC1=O (stereo not drawn)	·	13.4%[46 µM]	-2.2%	-0.4%	-4.9%
COC(=O)c1ccc(NC(=O)CN(C)S(=O)(=O)c2ccc3c(c2)CCCC(=O)N3)cc1	·	-3.7%[46 µM]	·	·	·
COc1cc(CNC(=O)c2ccc(NC(=O)N3CCCCc4ccccc43)cc2)cc(OC)c1OC	·	-20.9%[46 µM]	·	·	·
CC(C)(C)OC(=O)NCCCCC1=CC2=CC(=O)C(C)(OC(=O)CCc3ccccc3)C(=O)C2=CO1 (stereo not drawn)	-10.7%	·	14.9%	-0.3%	10.7%
COc1ccc(C(=O)ON=C2CCN(c3ccc([N+](=O)[O-])cc3)CC2)cc1	-13.0%	15.6%	-10.0%[38.3 µM]	-3.2%	3.98µM*
COCC(C)n1c(C)cc(C(=O)COC(=O)c2ccc(N3CCCC3=O)cc2)c1C (stereo not drawn)	-13.1%	7.8%	21.5%[38.3 µM]	19.0%	25.1µM*
CCCc1c(OCC(O)COc2ccc3c(=O)cc(C(=O)O)oc3c2CCC)ccc(C(C)=O)c1O (stereo not drawn)	17.8µM*	·	-1.9%	3.4%[39.9 µM]	-10.9%
COc1ccc2cc(C(=O)NCc3ccc4c(c3)CCN4C(=O)c3ccc(F)cc3)[nH]c2c1	·	0.2%[46 µM]	·	·	·
O=C(CN1C(=O)C(=O)c2ccccc21)OCN1C(=O)c2ccccc2C1=O	·	6.0%[46 µM]	13.4%	-2.6%	3.9%
CS(=O)(=O)Nc1c(O)ccc2c1CCCC2C1=NCCN1 (stereo not drawn)	·	·	-2.7%	·	1.9%
CCC(C)n1c(-c2cccs2)nc2nc3ccccc3nc21 (stereo not drawn)	?	-13.0%	1.7%[38.3 µM]	16.4%	?
C/C(=N\NC(=O)c1ccc([N+](=O)[O-])cc1)c1c(O)cc(C)oc1=O	·	·	2.9%	7.2%	?
COc1ccccc1NS(=O)(=O)c1ccc(O)c(NC(=S)NCC2CCCO2)c1 (stereo not drawn)	·	3.6%[46 µM]	·	·	5.62µM*
CCCN(CC(=O)Nc1ccc(C(N)=O)cc1)CC(=O)Nc1cc(Cl)ccc1Cl	·	29.8%[46 µM]	-4.0%	0.8%	11.4%
CCOc1cc(NC(C)=O)ccc1C(=O)OC	·	-12.5%	·	·	·
O=C(CSc1nc2c([nH]c3ccccc32)c(=O)n1-c1cccc(Cl)c1)N1CCCC1	·	-7.1%[46 µM]	·	·	·
